Laboratory results published in PubChem BioAssay AID1903 (Southern Research Specialized Biocontainment Screening …, 2009).
Hit rate of the full screen: of about 310,000 compounds, about 1,200 (0.39%) were called active. The rule behind the calls is not given here. These entries were drawn from the full list. Entries with a potency or affinity are not part of this list.

biological target: Large T antigen (Simian virus 40) (UniProt P03070); test: TAg ATPase/helicase activity blockers – biochemical (AID 1903); settings: SV40 large T antigen ATPase/helicase inhibition assay; at 20 µM; hits give high values
Sequence (P03070 whole entry, looked up): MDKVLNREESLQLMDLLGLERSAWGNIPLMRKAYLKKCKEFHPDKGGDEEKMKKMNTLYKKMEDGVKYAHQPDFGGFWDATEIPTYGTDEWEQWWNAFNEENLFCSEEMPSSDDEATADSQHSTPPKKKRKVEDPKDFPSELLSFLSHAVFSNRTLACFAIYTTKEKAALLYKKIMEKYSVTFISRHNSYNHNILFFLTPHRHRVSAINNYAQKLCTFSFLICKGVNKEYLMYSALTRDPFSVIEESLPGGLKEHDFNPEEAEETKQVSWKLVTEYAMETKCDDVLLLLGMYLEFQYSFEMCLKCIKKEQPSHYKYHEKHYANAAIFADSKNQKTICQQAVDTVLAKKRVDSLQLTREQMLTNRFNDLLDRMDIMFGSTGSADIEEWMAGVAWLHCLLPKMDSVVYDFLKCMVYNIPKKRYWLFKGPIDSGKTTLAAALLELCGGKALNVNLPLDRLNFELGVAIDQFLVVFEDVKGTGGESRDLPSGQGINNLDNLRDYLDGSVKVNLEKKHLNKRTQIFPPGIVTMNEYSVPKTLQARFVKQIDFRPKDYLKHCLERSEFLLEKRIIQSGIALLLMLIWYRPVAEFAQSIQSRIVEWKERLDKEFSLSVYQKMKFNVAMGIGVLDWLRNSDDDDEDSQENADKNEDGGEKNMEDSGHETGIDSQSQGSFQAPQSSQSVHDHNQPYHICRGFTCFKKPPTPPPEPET

inhibition, inactive:
CCOc1ccc(C2/C(=C(/O)c3ccc4c(c3)CC(C)O4)C(=O)C(=O)N2CCCn2ccnc2)cc1OCC (stereo unspecified) 2.21%
Cc1ccsc1/C=N/NC(=O)c1cccnc1 10.3%
COc1cccc(N/C=C/C(=O)c2ccc(OC)c(OC)c2)c1 15.6%
Cc1cc(NC(=O)c2ccc3c(c2)C(=O)N(C)C3=O)no1 21.4%
COc1ccccc1C(=O)Nc1cccc2c1CCCC2 3.42%
Cc1cc(CNC(=O)CCc2nnc(CCCc3ccccc3)o2)nn1C 23%
Cc1cccc(N(CC(=O)NCc2ccc3c(c2)OCO3)C(=O)CCC(=O)Nc2ccccn2)c1 3.36%
c1ccc(OCCOCCSc2ncccn2)cc1 3.66%
COc1cccc(-c2ccc3nnc(SCC(=O)N4CCOCC4)n3n2)c1 8.56%
COc1cc(OC)c(C(=O)OCC(=O)N2CCOCC2)cc1OC -1.18%
COc1ccc(N2CCN(CC(=O)Nc3cc(C)on3)CC2)cc1 12.3%
COc1ccc(N2CCN(CC(=O)NC(=O)NC(C)(C)C)CC2)cc1 22.3%
CC(=O)c1ccc(N2CCN(CC(=O)Nc3cc(C)on3)CC2)cc1 11.5%
CC(C)(C)NC(=O)NC(=O)CN1CCN(c2ccccc2)CC1 -1%
CCCN(CC(=O)Nc1ccc(Cl)cc1Cl)Cc1cc(=O)n2ccsc2n1 -0.76%
COc1ccc(C(=O)NCc2nnc(SCC(=O)Nc3nnc(C)s3)o2)cc1 11.2%
Cc1ccc(S(=O)(=O)NCC(=O)N(CC(=O)NC2CCCC2)c2ccc3c(c2)OCCO3)cc1 6.71%
CCOc1c(C)cnc2c1c(=O)n(Cc1c(F)cccc1Cl)c(=O)n2C 18.6%
COc1ccc(N2Nc3n[nH]c(N)c3N2)cc1 34.9%
CCOc1ccc(N2C(N)=NC(N)=NC2(C)C)cc1 2.99%
COc1ccc(NC2=CC(c3ccc(OC)cc3)N(c3ccc(OC)cc3)C2=O)cc1 (stereo unspecified) 11.9%
Cc1cc(NS(=O)(=O)c2cccs2)no1 -2.38%
CC(=O)Nc1cccc(NC(=O)CSc2ncc(C(=O)Nc3ccccc3)c(=O)n2C)c1 19.6%
Fc1ccccc1COc1ccc(Br)cc1CNCC1CCCO1 (stereo unspecified) 4.34%
Cc1cccc(N2C(=O)c3ccccc3C2=O)n1 4.5%
Cc1cccc(N2C(=O)c3ccc(Br)cc3C2=O)n1 8.73%
Cc1csc(NC(=O)c2cc(=O)[nH]c3ccccc23)n1 5.64%
CN(C)S(=O)(=O)c1ccc(Cl)c(NC(=O)CN2CCNC(=O)C2)c1 5.76%
Cc1ccc(C)c(NC(=O)C(Sc2nc3ccccc3c(=O)n2CC(C)C)c2ccccc2)c1 (stereo unspecified) 4.6%
COc1ccc(C)cc1CN1C(=O)c2ccccc2C1=O 2.66%
COc1ccc(C=O)cc1CN1C(=O)c2ccccc2C1=O 0.06%
COc1ccc(CN2CC(C(=O)N3CCOCC3)CC2=O)cc1 (stereo unspecified) 13.7%
Cc1c(NC(=O)c2ccc(-c3ccc([N+](=O)[O-])cc3Cl)o2)c(=O)n(-c2ccccc2)n1C 7.53%
CC1=NN2C(=N)/C(=C\c3ccc(SCc4ccccc4)o3)C(=O)N=C2S1 15.7%
CCC1=NN2C(=N)/C(=C\c3ccc(SCc4ccco4)o3)C(=O)N=C2S1 0.38%
O=C(O)CN1C(=O)/C(=C/c2ccc(SCc3ccccc3)o2)SC1=S 12.4%
N=C1/C(=C\c2ccc(SCc3ccccc3)o2)C(=O)N=C2SC=NN12 -0.34%
O=C1NC(=S)S/C1=C/c1ccc(OC(=O)c2ccco2)cc1 12%
CCS(=O)(=O)C1=NN2C(=N)/C(=C\c3ccc(SCc4ccco4)o3)C(=O)N=C2S1 59.6%
Cc1ccc(-c2nnc(SC(C)C(=O)NCC3CCCO3)nc2-c2ccc(C)cc2)cc1 (stereo unspecified) 7.01%
Cn1c(=O)n(CCOc2ccc(Cl)cc2Cl)c2ccccc21 24.1%
O=C(COC(=O)c1ccccc1Oc1ccccc1)NC1CCS(=O)(=O)C1 (stereo unspecified) 2.91%
COc1ccc(C2c3sc(=O)[nH]c3SCC2C(N)=O)cc1 (stereo unspecified) 12.6%
CCCCOP(=O)(c1ccc(N(C)C)cc1)C(O)c1ccccc1F (stereo unspecified) 0.81%
O=C(CN(C(=O)CCC(=O)Nc1ccccn1)c1cccc(F)c1)NCc1ccc2c(c1)OCO2 5.37%
CCCNC(=O)N[C@@H](CCSC)C(=O)OC 1.19%
N#C/C(=C\c1ccccc1Cl)C(=O)NC(=O)Oc1ccccc1 23.3%
CCCCCc1nc2c(c(=O)c3ccccc3n2C)c(=O)n1Cc1ccc(OC)cc1 6.54%
c1ccc(-n2cc(CN3CCCC(CN4CCCC4)C3)c(-c3ccc4c(c3)OCO4)n2)cc1 (stereo unspecified) 0.36%
CC(=O)c1cccc(NC(=O)CCNC(=O)c2ccccc2Cl)c1 7.59%
O=C(N/N=C(\c1ccccc1)c1cccnc1)c1cccc(F)c1 8.05%
O=C(N/N=C(\c1ccccc1)c1cccnc1)c1ccc(O)cc1 14.2%
CCOC(=O)C1CCCN(C(=O)c2cn(CC)c3ccc(S(=O)(=O)N(C)C)cc3c2=O)C1 (stereo unspecified) 12.6%
Cc1c(Cl)cccc1NC(=O)Cn1cnc(S(=O)(=O)N2CCCC2)c1 12.7%
CC(NC(=S)Nc1ccc(Cl)cc1)C(c1ccccc1)N1CCOCC1 (stereo unspecified) 8.17%
COc1ccc2sc(C)[n+](C)c2c1 11.2%
CC[n+]1c(C)sc2cc(OC)ccc21 8.13%
Cn1c(SCC(=O)Nc2ccc3c(c2)OCCO3)nnc1-c1cccnc1 -0.17%
COc1ccc(/C=N/N2CCN(c3ccccc3OC)CC2)cc1OC 6.87%
COc1ccccc1N1CCN(/N=C/c2cccc(O)c2)CC1 7.2%
Fc1ccc(C2=Nn3c(nnc3-c3ccco3)SC2)cc1 9.39%
c1ccc(C2=Nn3c(nnc3-c3ccco3)SC2)cc1 10.2%
CN1N=C(C(=O)N2CCCC(C(=O)c3cccc(C(F)(F)F)c3)C2)CCC1=O (stereo unspecified) 2.73%
CCOc1ccccc1/C=N/n1c(COc2ccccc2)n[nH]c1=S 14.8%
CCN(CC)c1ccc(/C=c2\sc3nc4ccccc4n3c2=O)c(O)c1 11.3%
O=c1/c(=C/c2ccc(O)c([N+](=O)[O-])c2)sc2nc3ccccc3n12 9.09%
O=C(O)COCC(=O)Nc1ccc(-n2cnnn2)cc1 3.06%
C/C(=N\NC(=O)c1cccc(N/N=C(\C)c2ccc([N+](=O)[O-])cc2)c1)c1ccc([N+](=O)[O-])cc1 7.03%
C/C(=N\NC(=O)Cn1cc([N+](=O)[O-])cn1)c1ccco1 -0.91%
C/C(=N\NC(=O)Cn1nc(C)c([N+](=O)[O-])c1C)c1ccc(O)cc1 34.5%
C/C(=N\NC(=O)c1ccc([N+](=O)[O-])cc1)c1cccc([N+](=O)[O-])c1 6.04%
CC1(C)C2CCC(C2)C1(C)NC(=O)CNCc1cccs1 (stereo unspecified) 5.5%
Cc1cccc(CS(=O)(=O)Cc2ccc(C(=O)NC(C)c3ccccc3)o2)c1 (stereo unspecified) 2.72%
Cc1onc(-c2ccccc2)c1C(=O)Nc1ccc(S(=O)(=O)N2CCCC2)cc1 4.98%
COc1cc(/C=C/C(=O)CC(=O)/C=C/c2ccc(O)c(OC)c2)ccc1O 17.5%
COc1ccc(C=C(C(C)=O)C(C)=O)cc1OC 16.2%
N#C/C(=C\c1ccc(O)c(Br)c1)C(=O)N1CCCCC1 9.59%
N#C/C(=C\c1cccc(O)c1)C(=O)N1CCCCC1 13.5%
CC(=O)C1C(c2ccncc2)NC(=O)NC1(O)C(F)(F)F (stereo unspecified) 18.7%
Cn1/c(=N/NC(=O)c2ccccc2Br)sc2ccccc21 5.44%
CCOCCn1c(=NC(=O)CSCC(=O)Nc2cc(C)on2)sc2cc(OC)ccc21 -3.67%
Cc1ccc(S(=O)(=O)N(C)CC(=O)N2CCOCC2)cc1 0.93%
CCN(C=NC1=NN(c2cccc(C(F)(F)F)c2)CC1)CC 22.2%
OCCN(C=NC1=NN(c2cccc(C(F)(F)F)c2)CC1)CCO 29.5%
O=C(N/N=C/c1ccc2c(c1)OCO2)c1ccccn1 9.83%
Cc1ccc(S(=O)(=O)c2nc(-c3ccccc3Cl)oc2N(C)C)cc1 -3.31%
O=C(CCc1c[nH]c2ccccc12)OCC(=O)N1CCN(S(=O)(=O)c2ccccc2)CC1 10.9%
COc1cnc(-c2ccccn2)nc1Oc1ccc(Cl)cc1 11.2%
COc1cnc(-c2ccccn2)nc1Oc1ccccc1Cl 5.1%
Cc1c(C(=O)N2CCOCC2)c(S(=O)(=O)Nc2cccc(C#N)c2)c(C)n1C 5.47%
COc1cc(CNc2ccc(N3CCN(C(C)=O)CC3)cc2)ccc1OCc1ccc(F)cc1 19.5%
CCOc1c(Cl)cc(CNc2ccc(N3CCCC3)cc2)cc1OC 21.6%
CCOc1cc(CNc2ccc(N3CCOCC3)cc2)cc(Br)c1OCC 36.3%
CCOc1cc(CNc2ccc(N3CCCC3)cc2)cc(Cl)c1OC 12.8%
CCOc1cc(C(=O)Nc2ccc(N3CCN(C(C)=O)CC3)cc2)cc(OCC)c1OCC -4.85%
COc1cc(CNc2ccc(N3CCOCC3)cc2)cc(Br)c1OC 29.9%
